According to PubChem BioAssay AID1053144 (Broad Institute, 2014):
Screen size: about 3,400 compounds; about 160 (4.7%) were called active.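 How the source made its calls: active means fitted curve reaches 30% activation at a concentration no higher than the top valid tested dose, luminescence rising; inconclusive means no clear call, values can overlap the other calls; inactive means signal moving opposite to the expected increase, plus the rest.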 Not all results are given here. A call without a number means that no potency is given here. Potency and affinity values are given separately.

Experiment: TCF/LEF reporter activation in neural progenitors – cell-based, iPS-derived NPC, luciferase, Wnt3a, cherry-pick, dose response (AID 1053144);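 further: Wnt3a stimulus is conditioned medium from Wnt3a-transfected mouse L cells at 5% in well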
Conditions: Wnt3a EC25, 24 h; series mostly up to 26 µM

Compound	activation
Cc1ccc(C(=O)Nc2cccc(-c3ccc(N4CCOCC4)nn3)c2)cc1	inactive
O=C(Nc1cccc(-c2ccc(N3CCOCC3)nn2)c1)c1ccc([N+](=O)[O-])cc1	inactive
N/C(=N\OC(=O)c1ccc(Cl)cc1Cl)c1cccnc1	inactive
CN(C)Cc1c(C(=O)Nc2ccccc2)[nH]c2ccccc12	inactive
COc1ccc(C(=O)Nc2cccc(C)c2)cc1	inactive
CC1CCN(C(=O)CNC(=O)c2ccc(Br)o2)CC1	inactive
COc1cccc(/C=C/c2ccccn2)c1O	inactive
COc1ccccc1NC(=O)COc1ccccc1C(=O)c1cnn(-c2ccccc2)c1	inactive
O=C(c1cnn(-c2cccc(F)c2)c1)c1ccccc1O	inactive
CC(O)C(NS(=O)(=O)c1ccc(Cl)cc1)C(=O)OCCOc1ccc(F)cc1 (stereo unspecified)	inactive
Cc1cnc(NC(=O)c2sc(Nc3ccccc3)nc2N)o1	inactive
CC(C)NC(=O)N(C)C[C@H]1Oc2ccc(NC(=O)Nc3ccccc3)cc2C(=O)N([C@H](C)CO)C[C@@H]1C	inactive
COc1cccc(CSc2nc3ccccc3[nH]2)c1	inactive
COc1cc2sc3cc(NCc4ccc(C)o4)ccc3c(=O)c2cc1OC	inactive
CCOC(=O)C1=C(Nc2ccc(OC)cc2)OCC1=O	inactive
COc1ccc(Nc2n[nH]c(C)c2[N+](=O)[O-])cc1	inactive
CCOc1ccc(C(=O)N(CC(=O)Nc2cccc(C)c2C)CC2CCCO2)cc1OC (stereo unspecified)	inactive
COc1ccc(-c2nnc(-c3cccnc3)o2)cc1	inactive
COc1ccc(S(=O)(=O)N2CCOCC2)cc1NC(=O)c1ccc2c(c1)OCCO2	inactive
C#CCOC(=O)CCCC(=O)Nc1ccccc1OC	inactive
C=CCn1c(C)nc2c(sc3nc4c(cc32)COC(C)(C)C4)c1=O	inactive
CCOc1ccc(/C=N/NC(=O)Cn2ccnc2C)cc1	inactive
COc1cc(/C=N/Nc2ccc(C(F)(F)F)cn2)ccc1O	inactive
O=C1NC(c2ccccc2Cl)=N/C1=C/c1ccco1	inactive
c1ccc(-c2cn(CC3CCCCC3)nn2)cc1	inactive

Compound	activation
COc1cc(C#Cc2ccc3cc(CCO)oc(=O)c3c2)cc(OC)c1	inactive
O=c1oc(CCCO)cc2ccc(C#Cc3ccsc3)cc12	inactive
CCOC(=O)C1(Cc2cccc(OC)c2)CCCN(C(=O)c2ccccc2C)C1 (stereo unspecified)	inactive
Brc1ccsc1/C=N/Nc1ccccc1	inactive
Cc1cccc(C(=O)c2c(N)sc3c2CCCC3)c1	inactive
CC(=O)Nc1ccc(NC(=O)CN(c2ccccc2Cl)S(C)(=O)=O)cc1	inactive
O=C(c1ccccc1)c1ccc(-c2ccc(O)cc2)cc1	inactive
CC(C)OC(=O)c1ccc2nc3ccccc3nc2c1	inactive
Cc1nc(C)c(-c2csc(Nc3cccc(O)c3)n2)s1	inactive
O=C(Nc1nc2ccccc2[nH]1)c1cccc(Cl)c1	inactive
COc1cccc(NC(=O)c2cccc(Cl)c2)c1	inactive
O=C(CSc1nncs1)NCCCc1ccccc1	inactive
Cc1nc(-c2ccc(NC(=O)c3ccccc3Br)cc2)cs1	inactive
CC1=CC(=C2C(=O)c3ccccc3C2=O)C=C(C)N1Cc1ccco1	inactive
COC(=O)c1c(NC(C)=O)sc(C(=O)Nc2ccccc2F)c1C	inactive
CCCC(=O)Nc1sc(C(=O)Nc2cccc(N)c2)c(C)c1C(=O)OC	inactive
CCCc1nc2oc3c(NCC(C)O)ncnc3c2c2c1CCCC2 (stereo unspecified)	inactive
Cc1ccsc1C(=O)OCC(=O)N(C)C1CCCCC1	inactive
Cc1ccsc1C(=O)OCC(=O)c1ccc[nH]1	inactive
Cc1ccnc(NC(=O)C2COc3ccccc3O2)c1 (stereo unspecified)	inactive
CC(=Nc1ccc(C)cc1)c1sc2ccccc2c1O	inactive
CC(=Nc1ccccc1O)c1sc2ccccc2c1O	inactive
CCCC(=O)Nc1ccc(C#Cc2ccccc2)cc1	inactive
O=C(NN1C(=O)C2C3c4ccccc4C(c4ccccc43)C2C1=O)C1CC1 (stereo unspecified)	inactive
O=C(O)CC(CN1C(=O)c2ccccc2C1=O)c1ccccc1 (stereo unspecified)	inactive

Compound	activation
c1ccc(-c2noc(C3CCCCC3)n2)nc1	inactive
CCc1ccc(NC2=CC(=O)C(=O)c3ccccc32)cc1	inactive
Nc1ccc2c(c1)C(=O)c1ccccc1C2=O	inactive
CC(C)NC(=O)c1cc(-c2ccc3c(c2)OCO3)on1	inactive
Cc1ccc(S(=O)(=O)N2CCN(C(=O)Cn3c(=O)cnc4ccccc43)CC2)c(C)c1	inactive
COc1ccccc1CN(C)C(=O)C1COc2ccccc2O1 (stereo unspecified)	inactive
Cc1ccc(/C=C/C(=O)Nc2cc(C)on2)cc1	inactive
CC(=O)Nc1ccc(C(=O)COC(=O)C2CC2)c(F)c1	inactive
CCCC(=O)Nc1ccc(C(=O)COC(=O)C2CC2C)cc1 (stereo unspecified)	inactive
Cc1ccc(OCC(=O)O/N=C(\N)c2ccccn2)cc1C	inactive
COc1ccc2nc(Nc3ccccc3OC)sc2c1	inactive
COc1ccccc1-c1nc(COc2ccc(Cl)cc2Cl)no1	inactive
Cc1cc(Cl)ccc1OCc1nnc(-c2ccccc2C)o1	inactive
CCOc1ccc(NC2c3ccccc3C(=O)N2c2ccc(Cl)cn2)cc1 (stereo unspecified)	inactive
O=C(CN1C(=O)CCC1=O)Nc1nc(-c2ccc3ccccc3c2)cs1	inactive
CCN(CC)S(=O)(=O)c1ccc(O)c(NC(=O)COc2ccc(S(=O)(=O)N3CCOCC3)cc2)c1	inactive
O=C1NC(=Nc2ccccc2)S/C1=C/c1cccs1	inactive
Cc1ccc(N/C=C2/Sc3ccccc3NC2=O)cc1	inactive
COC(=O)[C@@H](Cc1c[nH]c2ccccc12)NC(=O)c1ccc2c(c1)OCO2	inactive
CCCCNC(=O)C1CC(c2cccc(F)c2)=NO1 (stereo unspecified)	inactive
COc1ccc(CNC(=O)C(=O)NCC(c2ccco2)N2CCOCC2)cc1 (stereo unspecified)	inactive
O=C(COc1ccc(Cl)cc1Br)NC(=O)NC1CCCC1	inactive
Cc1ccc(C(=O)Nc2ccc3c(c2)OCO3)cc1Cl	inactive
O=C(Nc1ccc(F)cc1F)c1cc2ccccc2oc1=O	inactive
O=C(NCCc1c[nH]c2ccccc12)c1cc(Cl)c2c(c1)OCO2	inactive

Compound	activation
COc1ccc(/C(N)=N/OC(=O)C2CCCCC2)cc1	inactive
Cc1ccc(NC(=O)c2sccc2C)cc1[N+](=O)[O-]	inactive
Cc1cccnc1NC(=O)c1cc2ccccc2oc1=O	inactive
COc1ccc(-c2nc3c4ccccc4[nH]c(=O)n3n2)cc1	inactive
O=C(NCC(=O)N1CCCCC1)c1sc2ccccc2c1Cl	inactive
O=C(Nc1nccs1)c1sc2cc(Cl)ccc2c1Cl	inactive
C/C(=C\c1ccccc1)C(=O)NCc1ccco1	inactive
O=C(NN1C(=O)C2C3c4ccccc4C(c4ccccc43)[C@@H]2C1=O)c1ccccc1 (stereo partly specified)	inactive
CCOC(=O)c1cccc(COC(=O)c2cccc(-c3nnc(-c4ccccc4)o3)c2)c1	inactive
CN(CC(=O)Nc1ccc(F)cc1)C(=O)COC(=O)c1cccc(N(C)C)c1	inactive
COc1ccc(/C=C2\CCC(C3CCCC3)C2=O)cc1OC (stereo unspecified)	inactive
Cc1cc(C)n(-c2nc3ccccc3s2)n1	inactive
CN(C)c1ccc(-c2ccc3c(=O)c4ccccc4n(C)c3c2)cn1	inactive
O=C(COn1nnc2ccccc21)NCC1CCCCC1	inactive
O=C(NNS(=O)(=O)c1ccccc1)C1CCN(S(=O)(=O)c2ccccc2)CC1	inactive
O=C(Nc1ccccc1)c1cc2ccccc2o1	inactive
O=C(c1ccc(F)cc1)c1cc2ccccc2o1	inactive
COc1ccc(/C=C2/CCc3ccccc3C2=O)cc1OC	inactive
Cc1ccc(/C=C/C(=O)c2nc3ccccc3[nH]2)cc1	inactive
O=C(/C(=C/c1ccc(Cl)cc1)c1nc2ccccc2[nH]1)c1ccccc1	inactive
Nc1c(C(=O)Nc2ccc(Cl)cc2)oc2ccccc12	inactive
O=C(/C=C/c1ccco1)Nc1ccccc1C(=O)O	inactive
CCOc1ccc(CCNC(=O)COC(=O)c2cccc(N(C)C)c2)cc1OCC	inactive
CCOc1ccc(CCNC(=O)COc2cc(=O)n(C)c3ccccc23)cc1OCC	inactive
CCc1nnc(NC(=O)/C=C/c2ccco2)s1	inactive

Compound	activation
CC(C)(C)c1ccc(/C=C/C(=O)Nc2cccnc2)cc1	inactive
Cc1cc(C(=O)COC(=O)c2ccc(O)cc2)c(C)n1CC(F)(F)F	inactive
C(=C\c1cc(/C=C/c2ccccc2)ncn1)/c1ccccc1	inactive
COc1ccc(C(=O)/C=C/c2ccccc2C(F)(F)F)cc1	inactive
COC(=O)c1ccc(NC(=O)Cc2ccccc2)cc1	inactive
CCCCOC(=O)Nc1ccc(N2CCCCC2)cc1	inactive
COc1ccc(/C=C(/NC(=O)c2ccccc2Cl)C(=O)O)cc1	inactive
O=C(O)Cc1sc(Nc2ccccc2)nc1-c1cccs1	inactive
Cc1nc(Nc2ccccc2)sc1C(=O)c1ccccc1	inactive
O=C(Nc1ccc(Cl)cc1)Nc1ccccc1C(=O)NCc1ccco1	inactive
COC(=O)CNc1c(-c2ccccn2)nc2ccc(Br)cn12	inactive
Cc1ccsc1C(=O)OCc1cc(=O)n2ccsc2n1	inactive
COC(=O)c1ccc(NC(=O)c2cccc(OC)c2)cc1	inactive
COc1ccc(NC(=O)c2cccc(OS(=O)(=O)N(C)C)c2)cc1	inactive
O=C(/C=C\c1ccco1)Oc1cccc2cccnc12	inactive
C(=N\Nc1nccc(-c2cccnc2)n1)/c1ccccc1	inactive
CC(C)(C)c1cc(C(=O)NNC(=O)c2ccc(C(F)(F)F)cc2)no1	inactive
CN(C)c1ccc(/C=C/c2ccncc2)cc1	inactive
COc1ccc(/C=C/C(=O)c2ccccn2)cc1	inactive
COc1c(OC(C)=O)ccc(/C=C/c2ccc3cccc(OC)c3n2)c1[N+](=O)[O-]	inactive
CC(=O)Nc1ccc(-c2ccnc3c2CC(C)(C(=O)NC(C)C)O3)cc1 (stereo unspecified)	inactive
